uPA surface inh: qHTS for Inhibitors of Cell Surface uPA Generation; cell surface uPA generation assay, qHTS; Potency, µM (doses to about 38.3 µM), inactives show top-dose activity change, negative = inhibition, usual class: inhibitors; actives 0.31% (n = 330,000); AID 540303, 2011; active means well fitted inhibition curve with a large enough effect; inconclusive means small, poorly fitted or top-dose-only effect; inactive means no such curve, though single readings can be large or run the other way; tested in mouse RAW 264.7 cells; further: potency means the concentration at half of the fitted maximal effect; on the % scale 0 is the no-effect control and ±100 the full control effect; nearly all actives have a fitted effect of over 55% in size
HepG2 viability: qHTS for Inhibitors of TGF-b: Cytotox Counterscreen | actives 0.76% (n = 410,000) | AID 588856, 2011 | Potency, µM (top dose mostly 46.1 µM), for inactives: at the highest dose activity change, negative = cytotoxicity, most hits filed as cytotoxic | HepG2 CAGA-GFP viability, ATP luminescence, 18 h; further: potency means the concentration at half of the fitted maximal effect
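CellTiter-Glo luminescence gave cytotoxicity after 18 hours at 37 degrees C. The cells were HepG2 CAGA-GFP in 1% FBS DMEM, stimulated with 500 pg/mL TGF-beta after compound addition. %Activity was normalised to no-cell wells (complete cell-killing) and DMSO (no toxicity), and curves were fitted and classified.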
TGFb SMAD3 inh: qHTS for Inhibitors of TGF-b; AID 588855, 2011; Potency, µM (titrated, usually from 46.1 µM), for inactives: top-dose activity, negative = inhibition, most hits filed as inhibitors; actives 1.2% (n = 410,000); HepG2 CAGA-GFP TGF-b/SMAD3 reporter, GFP fluorescence, 18 h; TGF-beta stimulated, 500 pg/mL final; further: potency means the concentration at half of the fitted maximal effect; on the % scale 0 is the no-effect control and ±100 the full control effect; nearly all actives have a fitted effect of over 65% in size
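Cell-based qHTS in HEPG2 carrying a CAGA-GFP Smad reporter; compounds added before 500 pg/mL final TGF-beta, 18 h incubation at 37 degrees C, GFP fluorescence quantified per cell by imaging cytometry.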
S2 tox: Viability Counterscreen for Primary qHTS for Inhibitors of ATXN expression. S2 cells (HEK-293 line with an ATXN2-luciferase reporter) viability, CellTiter-Fluor protease fluorescence, 24 h. Potency, µM (top dose mostly 56.7 µM), usual class: cytotoxic. actives 0.49% (n = 400,000); further: potency means the concentration at half of the fitted maximal effect; nearly all actives have a fitted effect of over 40% in size
ATXN2 expr inh: Primary qHTS for Inhibitors of ATXN expression; Potency, µM (highest dose often 57 µM), for the others: at the highest dose activity change, negative = inhibition, usual class: inhibitors; AID 1745845, 2022; HEK-293 ATXN2-luciferase reporter, luminescence, 24 h; actives 0.72% (n = 360,000); further: potency means the concentration at half of the fitted maximal effect; on the % scale 0 is the no-effect control and ±100 the full control effect; nearly all actives have a fitted effect of over 55% in size
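qHTS (up to 57 uM final) was run with 24 h compound exposure of reporter cells at 37 °C. Each well was multiplexed: SteadyGlo luminescence measured ATXN2-luciferase expression after a fluorogenic Gly-Phe-AFC viability readout (25 uM final).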
Giardia kill: Small Molecules that selectively kill Giardia lamblia: qHTS | Giardia lamblia trophozoite viability | activity change, % at 7.66 µM, hits read low | actives 0.15% (n = 340,000); in the data active means activity change below about -80%; inconclusive means between about -30% and that limit;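 further: parasites exposed to compound for two days anaerobically before the ATP read; on the % scale 0 is the no-effect control and ±100 the full control effect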
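Luminescence from cellular ATP indicates surviving trophozoites (100 cells/well) following 48 hrs anaerobic compound treatment at 37 deg C; signal develops 15-30 min at room temperature.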
An asterisk follows results filed as active; i = inactive; ? = inconclusive; · = no result shown; ! = not confirmed by another sample; [ ] = another dose, or the depositor's remark. Hits are enriched below; roughly 2.6% of the tested compounds scored in any of these assays. Unless noted, the call rests on the fitted dose curve; in most records, active means well fitted curve in the direction sought with a large enough effect; inconclusive means small, poorly fitted or top-dose-only effect, or another doubt; inactive means no such curve, though single readings can be large; an effect the other way counts as inactive or inconclusive.

SMILES	uPA surface inh	HepG2 viability	TGFb SMAD3 inh	S2 tox	ATXN2 expr inh	Giardia kill
COc1cc2c(cc1OC)-c1c(OC)c(OC)cc3c1C(C2)N(C)CC3 (stereo not given)	-25.5%	-17.0%	23.5%	i	-26.4%	-7.5
O=S(=O)(c1ccccc1C(F)(F)F)N1CCN(c2ncnc3sccc23)CC1	-10.9%	-42.8%	12.6µM*	i	?	-7.2
CCOC(=O)c1c(C)n(Cc2ccccc2)c2ccc(O)cc12	-2.0%	6.6%	17.8µM*	i	4.5%	7.2
CC[n+]1c(-c2ccccc2)c2cc(N)ccc2c2ccc(N)cc21	-11.8%	-13.5%	?	?	7.08µM*!	-2.9
Cc1c(C=O)c2ccccc2n1Cc1ccccc1F	0.4%	-40.5%	1.12µM*	i	-18.0%	-8.9
COC(=O)c1c(C)n(Cc2ccccc2)c2ccc(O)cc12	3.5%	-6.3%	3.9%	i	0.4%	8.6
CN[C@@H]1Cc2cccc3[nH]c(=O)n(c23)C1	·	·	·	·	-2.9%	·
C[n+]1ccc(-c2ccccc2)c2ccccc21	?	-17.9%	?	?	-14.3%	-0.3
CCCCCCn1c(N)c(C(=O)NCCN2CCOCC2)c2nc3ccccc3nc21	-1.0%	-88.9%	15.8µM*	i	-15.4%	4.3
COc1ccc(C(=O)NCCn2cc(SC(C)c3ccccc3)c3ccccc32)cc1OC (stereo not given)	·	-19.7%	?	?	?	·
CC(C)C[C@H]1CN=C(Nc2ccccc2)N1CCC(C)c1ccccc1 (stereo not given in full)	?	-7.4%	?	?	-23.0%	-22.0
Clc1ccc(COC(Cn2ccnc2)c2ccc(Cl)cc2Cl)c(Cl)c1 (stereo not given)	?	15.8µM*!	?	?	?	-13.7
C/C(=N\NC(=O)c1cc(-c2cccnc2)nc2ccccc12)c1ccc(O)cc1O	11.2µM*	-20.1%	-8.6%	?	3.98µM*	-13.1
CN(C)C(=O)Oc1c(Cl)cc(Cl)c2ccccc12	-0.5%	-7.9%	30.7%	i	-15.5%	16.1
C[C@]12CC[C@H]3[C@@H](CCC4=CC(=O)CC[C@@H]43)[C@@H]1CC[C@@H]2OC(=O)CCc1ccco1	·	·	·	i	-9.3%	·
CCC(=O)c1cn(Cc2ccc(C#N)cc2)c2ccccc12	4.8%	16.1%	0.0%	i	5.4%	1.8
CCOC(=O)c1c(C)n(Cc2ccccc2)c2ccc(OCC(O)CNC(C)(C)C)cc12 (stereo not given)	-3.1%	17.8µM*	?	·	14.1µM*	-16.4
COc1ccccc1NC(=O)Cn1c(=O)oc2cc(S(=O)(=O)N3CCCC3)ccc21	-0.6%	-0.5%	15.4%	i	-3.1%	9.8
COc1cc(-c2cccc([C@H]3[C@@H]4C=CC[C@@H](C)[C@@H]4C(=O)N3Cc3ccccc3)c2)cc(OC)c1OC	?	-26.0%	?	?	?	-28.9
NC(=O)c1cc([N+](=O)[O-])cc([N+](=O)[O-])c1	-1.8%	-7.6%	-1.4%	i	?	-21.8
COC(=O)C(Cc1ccc(N(CCCl)CCCl)cc1)N=Cc1ccccc1O (stereo not given)	-15.6%	-51.5%	?	11.2µM*	3.16µM*	3.6
OC(Cn1c2ccccc2c2ccccc21)C[n+]1cccc2ccccc21 (stereo not given)	·	-96.1%	?	22.4µM*	?	-10.9
CCCCNC(=O)c1cc(-c2cccnc2)nc2ccc(S(=O)(=O)NCCCC)cc12	·	-5.4%	6.4%	?	-11.8%	·
Cc1ccc(C(c2nnnn2Cc2ccccc2)N2CC=C(c3ccc(F)cc3)CC2)cc1 (stereo not given)	10.1%	-6.3%	0.4%	i	5.7%	-90.2*
CC(C)=CC1C(C(=O)OCc2cccc(Oc3ccccc3)c2)C1(C)C (stereo not given)	·	·	·	i	12.4%	·
SMILES	uPA surface inh	HepG2 viability	TGFb SMAD3 inh	S2 tox	ATXN2 expr inh	Giardia kill
C[C@@H]1[C@H](O)[C@@H](C)C=CC=CCCC=CC=CC=CC=C[C@H](O[C@H]2O[C@@H](C)[C@H](O)[C@@H](N)[C@@H]2O)CC2O[C@](O)(C[C@@H](O)[C@H](O)CC[C@@H](O)C[C@@H](O)C[C@@H](O)CC(=O)O[C@H]1C)C[C@H](O)[C@H]2C(=O)O	·	·	·	i	9.8%	·
COc1ccc(-n2nnnc2C(c2ccccc2OC(F)(F)F)N2CCC3(CC2)C(=O)NCN3c2ccccc2)cc1 (stereo not given)	·	-31.9%	11.2µM*	·	?	·
CC(Cc1ccccc1)N(C)Cc1ccco1 (stereo not given)	·	·	·	i	-0.4%	·
O=C(O)C1C2CCC(O2)C1C(=O)Nc1cccc(Br)c1 (stereo not given)	11.2µM*	1.3%	2.3%	i	·	7.4
CN(C)c1ccc(/C=C/c2cc[n+](C)c3ccccc23)cc1	-10.9%	-70.2%	7.08µM*	5.97µM*	?	-4.8
Cc1ccc(-c2c(C)n3c4c(=O)n(C)c(=O)n(C)c4nc3n2CCO)cc1	·	-1.4%	-5.6%	?	-14.6%	·
CCN(CC)C(=O)Cn1cc(S(=O)(=O)CC(=O)NCc2ccc(C)cc2)c2ccccc21	1.9%	-0.1%	8.2%	?	-1.4%	10.9
Nc1cc(Cl)c2nonc2c1[N+](=O)[O-]	-0.2%	11.2µM*	?	?	?	-22.5
C[C@H]1CCCC(=O)CCC/C=C/c2cc(O)cc(O)c2C(=O)O1	22.1%	-4.7%	17.7%	?	?	10.7
O=C(Cc1ccccc1)N1CCN(CCCc2ccccc2)CC1	5.7%	-21.2%	-5.1%	i	-5.1%	17.0
O=[N+]([O-])/C=C/c1c(Cl)cccc1Cl	-8.5%	10µM*	2.82µM*	·	?	0.6
CC(=O)OC1CC(OC2C(O)CC(OC3C(O)CC(OC4CCC5(C)C(CCC6C5CCC5(C)C(C7=CC(=O)OC7)CCC65O)C4)OC3C)OC2C)OC(C)C1OC1OC(CO)C(O)C(O)C1O (stereo not given)	3.7%	-40.6%	?	?	0.0075µM*	-6.2
C=C1C(=O)O[C@@H]2C[C@@H](C)[C@@H]3C=CC(=O)[C@@]3(C)[C@@H](OC(C)=O)[C@H]12	?	2.51µM*	0.708µM*	·	1.12µM*	-25.1
CCOC(=O)c1c(C)[nH]c(C)c1S(=O)(=O)N1CCC(C(=O)N2CCN(c3cccc(Cl)c3)CC2)CC1	·	-4.0%	?	i	4.7%	·

Source: PubChem BioAssay (National Center for Advancing Translational Sciences (NCATS))
